High-throughput results as filed in PubChem.
This is one part of a sample in which hits are shown more often than they occur.
G9a block: blocks human histone lysine methyltransferase G9a. Q96KQ7. G9a H3K9 monomethylation, AlphaScreen, 2 h. Potency, µM (series often up to 102 µM), for the others: at the highest dose activity, negative = inhibition, actives largely listed as inhibitors. 350,000 compounds, 8.8% hits. AID 504332; further: on the % scale 0 is the no-effect control and ±100 the full control effect; nearly all actives have a fitted effect of over 75% in size
Target sequence (Q96KQ7 913-1193 limits assumed): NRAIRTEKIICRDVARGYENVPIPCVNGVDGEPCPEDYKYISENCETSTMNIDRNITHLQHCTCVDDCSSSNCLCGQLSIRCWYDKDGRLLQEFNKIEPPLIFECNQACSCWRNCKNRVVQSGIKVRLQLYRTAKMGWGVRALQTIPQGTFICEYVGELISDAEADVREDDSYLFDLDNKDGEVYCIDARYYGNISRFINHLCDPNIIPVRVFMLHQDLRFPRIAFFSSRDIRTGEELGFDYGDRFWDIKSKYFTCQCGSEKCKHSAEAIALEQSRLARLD
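Quantitative HTS format: methyltransferase activity on a biotin-tagged H3K9 peptide is measured by AlphaScreen, using a rabbit anti-monomethyl-H3K9 antibody with streptavidin donor and anti-IgG acceptor beads. Final levels are 20 nM enzyme, 500 nM peptide, 20 uM SAM; 2 h RT.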
VDR inhibitor: blocks the human vitamin D receptor; P11473; VDR-SRC2-3 peptide fluorescence polarization, 2 h; Potency, µM, for inactives: max response, negative = inhibition, actives largely listed as inhibitors; 400,000 compounds, 0.93% hits; further: on the % scale 0 is the no-effect control and ±100 the full control effect
Target sequence (P11473 whole entry, looked up): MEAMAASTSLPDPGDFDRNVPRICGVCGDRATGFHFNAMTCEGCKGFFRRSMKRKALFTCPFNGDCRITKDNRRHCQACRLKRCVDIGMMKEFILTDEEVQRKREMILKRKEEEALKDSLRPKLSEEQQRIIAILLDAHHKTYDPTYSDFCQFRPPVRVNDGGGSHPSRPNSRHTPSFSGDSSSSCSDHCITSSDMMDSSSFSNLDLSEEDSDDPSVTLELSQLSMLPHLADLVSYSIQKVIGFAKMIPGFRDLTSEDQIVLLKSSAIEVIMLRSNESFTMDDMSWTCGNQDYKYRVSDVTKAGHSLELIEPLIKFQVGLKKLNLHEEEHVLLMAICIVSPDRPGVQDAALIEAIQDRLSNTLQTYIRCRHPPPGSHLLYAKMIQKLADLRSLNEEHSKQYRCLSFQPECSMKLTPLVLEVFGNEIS
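The screen uses fluorescence polarization to detect compounds that interfere with recruitment of the SRC2-3 coactivator peptide to VDR; plates are read after 2 h at room temperature.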
12-LOX inh: ALOX12 (human) lipoxygenase inhibition | P18054 | purified 12hLO, xylenol orange hydroperoxide absorbance | Potency, µM (titrated, usually from 108 µM), for the others: at the highest dose activity change, negative = inhibition, usual class: inhibitors | 580,000 compounds, 1.1% hits | AID 1671190; further: on the % scale 0 is the no-effect control and ±100 the full control effect
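Hydroperoxide product was detected by ferrous iron/xylenol orange as the 573 to 405 nm absorbance ratio. Arachidonic acid at 40 uM (final) was turned over for 30 min at room temperature by 150 nM human 12hLO, pH 7.0 Hepes buffer, after 15 min compound preincubation.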
Sfp PPTase inh: inhibitors of Bacillus subtilis Sfp phosphopantetheinyl transferase | Q9F4F7 | Biochemical Sfp PPTase activity, qHTS | Potency, µM, for the others: largest response in the series, negative = inhibition, most hits filed as inhibitors | 310,000 compounds, 3.5% hits;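 further: the enzyme is Sfp with the accession as filed and its product quenches rhodamine fluorescence; 0% = enzyme reaction without inhibitor and -100% = no enzyme wells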
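After 15 min at room temperature with compound, 15 nM Sfp received 5 uM rhodamine-CoA plus 12.5 uM BHQ-2-ybbR (50 mM Hepes pH 7.6, 10 mM MgCl2). Rate came from the fluorescence difference over 30 min, ex 525/em 598 nm.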
Glioma ERSR ind: ER stress response induction in glioma; U87-MG GRP78 promoter luciferase reporter, 16 h; Potency, µM, for the others: at the highest dose activation, actives largely listed as activators; 420,000 compounds, 0.02% hits; AID 602332; further: series mostly up to about 76 µM; % of control where 0% means no effect; nearly all actives have a fitted effect of over 35% in size
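Stably transfected U87-MG human glioma cells carrying a GRP78-based luminescent sensor were seeded at 1000 cells/well, pin-dosed with compounds and incubated 16 h. Luciferase reagent was then added, and end-point luminescence was read after 10 min at room temperature.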
Starred values were filed as active, the others as inactive; ? = inconclusive; . = no result given; ! = not active in a repeat; [ ] = remark or other dose. The call rests on the fitted dose curve; in most records, active means well fitted curve in the direction sought with a large enough effect; inconclusive means small, poorly fitted or top-dose-only effect, or another doubt; inactive means no such curve, though single readings can be large; an effect the other way counts as inactive or inconclusive. Potency means the concentration at half of the fitted maximal effect.

SMILES | G9a block | VDR inhibitor | 12-LOX inh | Sfp PPTase inh | Glioma ERSR ind
CC(=O)O[C@@H]1C(CO[Si](C)(C)C(C)(C)C)=C(Br)C(=O)[C@@H]2O[C@]12C | . | 25.1µM* | . | 50.1µM* | .
Cc1ccc(/C=C/C(=O)Nc2ccc(Oc3ccccc3)cc2)o1 | 11.2µM* | -10.0% | 15.8µM* | 28.2µM* | 1.6%
CCOc1cc(C(=S)N2CCOCC2)ccc1OC | 10µM* | -1.3% | ? | -29.9% | -0.6%
COC(=O)c1cc(=O)nc2sc3cc(OC)ccc3n12 | -2.0%[59 µM] | 17.8% | 8.1% | -4.6% | -3.6%
O=C(CN1CCN(C(=O)c2ccco2)CC1)Nc1cccc(S(=O)(=O)N2CCCC2)c1 | ? | -15.6% | -31.8% | . | -3.4%
O=C(CN1CCN(C(=O)c2cccc(S(=O)(=O)N3CCCC3)c2)CC1)Nc1cccc(F)c1 | 56.2µM* | 17.6% | -29.7% | . | -4.7%
Cc1ccc(-n2c(C)cc(-c3csc(N)n3)c2C)cc1 | 5.01µM* | 13.7% | ? | ? | -3.5%
Cc1ccc(NCC(=O)c2ccc([N+](=O)[O-])cc2)cc1 | 8.91µM* | ? | . | 20µM* | 0.9%
C=CCNc1oc(-c2ccc(OC)cc2)nc1C#N | 56.2µM* | 5.2% | 14.8% | 1.7% | -1.9%
CCN(CC)C(=O)CSC1=C(C#N)C(c2ccco2)C(C(=O)OCCOC)=C(C)N1 (centres undefined) | 25.1µM* | -5.9% | 31.8% | 56.2µM* | -4.8%
O=C(/C=C/c1ccccc1)Oc1cccc(C(=S)N2CCOCC2)c1 | 39.8µM* | -6.8% | -10.0% | -7.0% | -2.5%
CCCCCCCN1CCC(=O)N(CCO)CC1 | 8.7% | -16.9% | -3.1% | 2.8% | -1.2%
N#Cc1ccc(OCCOC(=O)COc2ccc(Cl)cc2Br)cc1 | . | . | 0.5% | . | .
COc1cccc(C(=O)N2CCC(N3C[C@H](O)C[C@H]3C(=O)NCc3ccc(F)cc3)CC2)c1 | . | . | 40.6% | . | .
COc1ccc(OC)c([C@@H]2Nc3ccc(C(=O)O)cc3[C@@H]3C=CC[C@@H]32)c1 | ? | 2.7% | 3.0% | . | -1.0%
CCOC(=O)c1cc(NCc2ccc(CC)cc2)ccc1N1CCOCC1 | . | . | -6.6% | . | .
CS(=O)(=O)c1ccc(SCC(=O)NC2CCS(=O)(=O)C2)c([N+](=O)[O-])c1 (centres undefined) | 31.6µM* | 1.4% | -29.4% | -27.5% | -3.1%
Cc1ccc(-n2c(SCC(=O)Nc3cc(C)on3)nc3c([nH]c4ccccc43)c2=O)cc1 | -7.5%[59 µM] | -1.6% | ? | 16.7% | -3.9%
CC1CC(C)(C)CC2(C1)NC(=O)N(CC(=O)Nc1ccc(N3CCCCC3)cc1)C2=O (centres undefined) | 44.7µM* | -2.4% | 13.5% | 1.8% | -1.9%
O=C(Cn1nc(-c2ccco2)ccc1=O)Nc1cc(C(F)(F)F)ccc1Cl | -6.2% | -13.7% | ? | -8.4% | -2.2%
O=C1Nc2ccccc2/C1=N\N=C\c1ccc(O)c(O)c1 | . | 28.7% | ? | ? | 5.3%
N#Cc1nc(-c2ccc(S(=O)(=O)N3CCCCCC3)cc2)oc1NCc1ccc2c(c1)OCO2 | . | . | -13.1% | . | .
CCOC(=O)c1c(C)[nH]c(C(=O)CSc2nnc(Nc3ccccc3F)s2)c1C | 17.8µM* | 3.6% | -20.9% | ? | -0.7%
COC(=O)NN=C1CCC(c2ccccc2)CC1 (centres undefined) | 1.8% | 0.7% | 489.0% | 6.1% | -3.1%
Cc1ccc(-c2c(CN3CCN(c4cc(C)ccc4C)CC3)csc2C)cc1 | -47.0%[59 µM] | 18.4% | 5.2% | . | .
SMILES | G9a block | VDR inhibitor | 12-LOX inh | Sfp PPTase inh | Glioma ERSR ind
CCN(CC)S(=O)(=O)c1ccc(-c2nc(C#N)c(NCc3ccc(F)cc3)o2)cc1 | . | . | 17.9% | . | .
Cc1ccccc1Nc1nc(NC2CCCC2)nc2c1cnn2C | . | . | -11.6% | . | .
COc1ccc(-c2ccc(CCC(=O)O)n2-c2ccccc2O)cc1 | ? | -10.7% | ? | 79.4µM* | 0.0%
O=[N+]([O-])c1ccc(S(=O)(=O)Nc2ccc(S(=O)(=O)N3CCCC3)cc2)cc1 | 35.5µM* | 0.3% | -0.2% | -6.3% | -5.6%
N#Cc1nc(COc2cccc(Cl)c2)oc1NCc1ccc2c(c1)OCO2 | . | . | 12.6µM* | . | .
COC(=O)c1ccc(COc2ccccc2/C=C2\CCc3cc(OC)ccc3C2=O)cc1 | . | . | -14.1% | . | .
CC1CCc2c(sc(/N=C/N(C)C)c2C#N)C1 (centres undefined) | 22.4µM* | -18.8% | -4.8% | 4.9% | 2.4%
Cc1c(CCC(=O)N2CCCC2)c(=O)oc2cc(O)ccc12 | . | . | 17.8% | . | .
c1csc(Cc2nn3c(-c4ccncc4)nnc3s2)c1 | 12.6µM* | 5.9% | -15.5% | ? | -4.0%
Cc1cccc(NC2=C(NCCO)C(=O)c3ccccc3C2=O)c1 | 31.6µM* | ? | -29.5% | -11.6% | -0.9%
Oc1ccc(/C=N/N(c2ccccc2)c2ccccc2)cc1O | -148.4% | -7.5% | 122.5% | 2.2% | ?
O=[N+]([O-])c1ccc(S(=O)(=O)N2CCN(C3CCN(Cc4ccccc4)CC3)CC2)cc1 | 31.6µM* | -12.7% | ? | -44.8% | -7.0%
CC(=O)C1=C(C)OC(N)=C(C#N)C1c1cccc2ccccc12 (centres undefined) | . | -4.5% | ? | -25.3% | -1.7%
Cc1ccc(N(C(=O)CS(=O)CC(=O)Nc2ccc(F)cc2)C(C)C(=O)NC(C)(C)C)cc1 (centres undefined) | 70.8µM* | 0.4% | -27.0% | 1.2% | 0.6%
CC(C)c1[nH]nc2c1C(c1ccc(OC(=O)c3ccco3)cc1)C(C#N)=C(N)O2 (centres undefined) | 50.1µM* | -2.8% | 4.0% | 8.1% | -1.4%
CCOc1ccccc1NC(=O)CC1SC(=N)N(c2ccccc2)C1=O (centres undefined) | 5.6% | . | -1.3% | -5.0% | .
COc1ccc(-n2nc([N+](=O)[O-])c(=NCCc3ccccc3)n2O)cc1 | ? | -7.4% | -16.6% | -2.8% | 0.0%
C=CCN1CCc2cc(O)c(O)cc2C(c2ccccc2)C1 (centres undefined) | 10µM* | -4.9% | ? | . | -3.9%
CN(C)c1ccc(-c2nccc(Nc3ccc(F)cc3)n2)cc1 | 1.5%[0.501 µM] | ? | ? | ? | -0.9%
COc1cccc(-n2c(-c3ccccc3)c[nH]c2=S)c1 | 1.41µM* | -9.9% | ? | 44.7µM* | -1.1%
Cn1c(-[n+]2c(-c3ccccc3)cc(-c3ccccc3)cc2-c2ccccc2)nc2c([N+](=O)[O-])cccc21 | 10µM* | -24.3% | ? | -12.8% | -5.4%
CC(=O)C1=C(O)C(=O)N(CCCO)C1c1ccccc1 (centres undefined) | ? | -1.0% | -13.8% | 70.8µM* | -5.8%
CSc1ccc(C2CC(=O)Nc3c2cnn3-c2nc3ccccc3s2)cc1 (centres undefined) | . | . | -11.7% | . | .
Oc1ccc(N=Cc2ccc(O)c(O)c2)cc1 | 1.26µM* | ? | . | 44.7µM* | 10.4%
COc1ccc(C)cc1NC(=O)C(Sc1nnc2ccccn12)c1ccccc1 (centres undefined) | 20.3%[59 µM] | -18.3% | -1.3% | 7.0% | -2.6%
SMILES | G9a block | VDR inhibitor | 12-LOX inh | Sfp PPTase inh | Glioma ERSR ind
O=C(CCc1ccsc1)Nc1cccc(N2CCCC2=O)c1 | . | . | -4.3% | . | .
COc1ccc(NC(=O)C2C3C=CC4(O3)C2C(=O)N(CCCN2CCCCC2)C4C(=O)NC2CCCC(C)C2C)cc1 (centres undefined) | 44.7µM* | -0.1% | -34.3% | 0.8% | -2.2%
N#Cc1ccccc1S(=O)(=O)N1CCN(C(=O)c2ccc(Cn3nnc4ccccc43)cc2)CC1 | . | . | 35.7% | . | .
CC1CCc2c(sc(N)c2C#N)C1 (centres undefined) | . | . | -93.0% | . | .
Cc1ccc(C)c(NC(=O)CSc2ncnc3nc[nH]c23)c1 | ? | -5.5% | ? | 9.5% | -1.5%
COC(=O)c1c(OC)cc2c(c1C)Oc1c(Cl)c(O)c(Cl)c(C)c1C(=O)O2 | -43.8%[2.33 µM] | 39.8µM* | 7.1% | -27.5% | -7.8%
CCCn1nnnc1CN1CCCC1c1ccc2c(c1)OCCO2 (centres undefined) | . | . | -3.5% | . | .
